# Data published in PubChem BioAssay (Tox21).
# Where “and” joins values, the source holds several entries; their conditions need not be identical. Equal values may be shown once. Inconclusive results are not listed. A call without a number means that no potency is given here. Some compounds were tested as several samples or in several runs, with calls that do not always agree. Calls of active or inactive are those of the source. Unless noted, the call rests on the fitted dose curve; in most records, active means well fitted curve in the direction sought with a large enough effect in the repeat runs; inconclusive means weak or mixed curves; inactive means no such curve, though single readings can be large; an effect the other way counts as inactive or inconclusive.
# Key:
# [1] = qHTS assay to identify small molecule HDAC inhibitors (AID 1259364); further: top concentration of the series differs between compounds; nearly all actives have a fitted effect of over 45% in size
# How it was run: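 Wild-type HCT-116 cells were plated overnight, exposed to compounds for 2 h at 37 °C, then given HDAC-Glo class I/II luminogenic reagent for 30 min at room temperature before luminescence was read.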
# [2] = qHTS assay to identify small molecule HDAC inhibitors - cell viability counter screen (AID 1259365); further: series mostly up to about 92 µM; nearly all actives have a fitted effect of over 50% in size
# How it was run: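 Counter screen in wild-type HCT-116 cells: compounds dissolved in DMSO are pin-transferred onto overnight-plated cells and left 2hr at 37C. ATP-based CellTiter-Glo luminescence then measures viable cells.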
# [3] = qHTS assay to identify small molecule agonists of the sonic hedgehog signaling (Shh) pathway - cell viability counter screen (AID 1259366); further: nearly all actives have a fitted effect of over 50% in size
# How it was run: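 Cells are plated at 2,000 per well and left 4hr at 37C, 5% CO2 before compound addition. After 23hr of treatment, CellTiter-Fluor reagent is added for 1hr at 37C and fluorescence is measured.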
# [4] = qHTS assay to identify small molecule antagonists of the sonic hedgehog signaling (Shh) pathway - cell viability counter screen (AID 1259367); further: nearly all actives have a fitted effect of over 55% in size
# How it was run: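 NIH/3T3-derived Gli1-Luc reporter cells, 2,000/well, plated 4 hr before compound addition, then stimulated with conditioned medium for 24 hr at 37C. Viability measured in the same wells by CellTiter-Fluor fluorescence, reagent added at 23 hr for 1 hr.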
# [5] = qHTS assay to identify small molecule agonists of the sonic hedgehog signaling (Shh) pathway (AID 1259368; calls by dose curve; further: series mostly up to about 92 µM; nearly all actives have a fitted effect of over 15% in size)
# How it was run: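 NIH/3T3-derived 3T3Gli1-Luc cells carrying a stably integrated Gli1 response element–firefly luciferase reporter were plated, left 4 hr at 37 C, then given compounds in DMSO for 24 hr. Luminescence was read 30 min after adding luciferase reagent.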
# [6] = qHTS assay to identify small molecule antagonists of the sonic hedgehog signaling (Shh) pathway (AID 1259369; calls by dose curve; further: nearly all actives have a fitted effect of over 45% in size; further: potency means the concentration at half of the fitted maximal effect)
# How it was run: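 NIH/3T3-derived 3T3Gli1-Luc cells with stably integrated Gli1-Luc reporter were preincubated 4hr at 37 C, then given compounds in DMSO plus Shh conditioned medium and incubated 24hr. Firefly luciferase luminescence read after 30min reagent at room temperature.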
# [7] = qHTS assay to identify small molecule agonists of the androgen receptor (AR) signaling pathway in the presence of an antagonist - cell viability counter screen (AID 1259379); further: series mostly up to about 92 µM; nearly all actives have a fitted effect of over 25% in size
# How it was run: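 MDA-kb2 human breast carcinoma cells (stable MMTV-luciferase, AR/GR responsive) were seeded 3,000 cells/well, pre-incubated 5 hr at 37C without CO2, then given 3.0uM nilutamide and compounds at 15 concentrations for 16 hr. Viability was read by CellTiter-Fluor fluorescence.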
# [8] = qHTS assay to identify small molecule agonists of the estrogen receptor beta (ER-beta) signaling pathway - cell viability counter screen (AID 1259380); further: nearly all actives have a fitted effect of over 30% in size; further: potency means the concentration at half of the fitted maximal effect
# How it was run: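 ER-beta-UAS-bla HEK293T cells in medium with 2% charcoal-stripped FBS were preincubated 6 hr at 37C, dosed with compound in DMSO for 16 hr, then after the bla read, CellTiter-Glo was added for 30 min at room temperature; luminescence recorded.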
# [9] = qHTS assay to identify small molecule antagonists of the estrogen receptor beta (ER-beta) signaling pathway - cell viability counter screen (AID 1259382); further: series mostly up to about 92 µM; nearly all actives have a fitted effect of over 55% in size
# How it was run: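 ER-beta-UAS-bla HEK293T cells (2,000/well, 2% charcoal-stripped FBS) were pre-incubated 6 hr at 37C, then given compound plus 1nM final 17-beta-estradiol for 16 hr. Viability was read in the same wells by CellTiter-Glo luminescence after 30 min at room temperature.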
# [10] = qHTS assay to identify small molecule agonists or antagonists of the thyroid stimulating hormone receptor (TSHR) signaling pathway - wild type cell line counter screen (AID 1259384; calls by dose curve)
# How it was run: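 Wild-type Hek293 cells, 800/well, 18 h at 37C, then compound with Ro20-1724 for 30 min RT. cAMP by HTRF (cAMP-d2/anti-cAMP cryptate), 1 h RT, fluorescence read. 15 concentrations, triplicates.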
# [11] = target: Thyrotropin receptor (Homo sapiens) (UniProt P16473); assay: qHTS assay to identify small molecule antagonists of the thyroid stimulating hormone receptor (TSHR) signaling pathway (AID 1259385; calls by dose curve; further: nearly all actives have a fitted effect of over 20% in size; further: potency means the concentration at half of the fitted maximal effect)
# How it was run: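 TSHR-HEK293 cells (800/well) plated 18 h, then compounds with Ro20-1724 and TSH at 1.5 ng/mL final, 30 min at room temperature. cAMP quantified by HTRF (cAMP-d2/anti-cAMP-cryptate, 1 h); 15 concentrations in triplicate.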
# [12] = qHTS assay to identify small molecule agonists of the estrogen receptor alpha (ER-alpha) signaling pathway in the presence of an antagonist - cell viability counter screen (AID 1259386);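 further: series mostly up to about 92 µM; cells exposed to compounds for 22 h at 37 °C before the viability read; nearly all actives have a fitted effect of over 30% in size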
# How it was run: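 VM7Luc4E2 cells (endogenous full-length ER-alpha, 4×ERE-luciferase) were held 5 days in phenol red-free medium with 10% charcoal-stripped FBS, plated, then given 10.0nM ICI-182,780 and compounds at 15 concentrations for 22hr at 37C; viability read by CellTiter-Fluor fluorescence.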
# [13] = target: Progesterone receptor (Homo sapiens) (UniProt P06401); assay: qHTS assay to identify small molecule agonists of the progesterone receptor (PR) signaling pathway (AID 1346784; calls by dose curve; further: nearly all actives have a fitted effect of over 30% in size)
# How it was run: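 Cells (PR-UAS-bla HEK 293T, GripTite) were plated in assay medium containing 2% charcoal-stripped FBS and incubated 6 hr. Test compounds in DMSO were added for 16 hr at 37C. FRET substrate was then loaded for 2 hr at room temperature before fluorescence reading.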
# [14] = target: Progesterone receptor (Homo sapiens) (UniProt P06401); assay: qHTS assay to identify small molecule antagonists of the progesterone receptor (PR) signaling pathway (AID 1346795; active means well fitted inhibition curve with a large enough effect in the signal ratio in the repeat runs, not every such curve was filed as active; the % refers to the signal ratio; further: potency means the concentration at half of the fitted maximal effect)
# How it was run: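 Antagonist mode: compounds tested against 1 nM (final) promegestone stimulation in HEK293T cells expressing PR-UAS-bla reporter, 16 hr at 37C, 5% CO2; beta-lactamase activity detected via B/G FRET substrate after 2 hr at room temperature.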
# [15] = target: Estrogen receptor beta (Homo sapiens) (UniProt Q92731); assay: qHTS assay to identify small molecule agonists of the estrogen receptor beta (ER-beta) signaling pathway (AID 1259377; active means well fitted activation curve with a large enough effect in the signal ratio in the repeat runs, not every such curve was filed as active; the % refers to the signal ratio; further: potency means the concentration at half of the fitted maximal effect)
# How it was run: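 Agonist mode cell assay in GripTite HEK293T cells expressing an ER-beta fusion that drives beta-lactamase from an Upstream Activator Sequence; 16 hr compound exposure at 37C, then 2 h LiveBLAzer B/G FRET substrate at room temperature, fluorescence read-out.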
# [16] = target: Estrogen receptor beta (Homo sapiens) (UniProt Q92731); assay: qHTS assay to identify small molecule antagonists of the estrogen receptor beta (ER-beta) signaling pathway (AID 1259378; active means well fitted inhibition curve with a large enough effect in the signal ratio in the repeat runs, not every such curve was filed as active; the % refers to the signal ratio)
# How it was run: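 ER-beta-UAS-bla HEK293T cells in 2% charcoal-stripped FBS medium treated with compound plus 1nM final 17-beta-estradiol for 16 hr at 37C. Beta-lactamase reporter read by FRET substrate fluorescence after 2 hours at room temperature.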
# [17] = target: Estrogen receptor (Homo sapiens) (UniProt P03372); assay: qHTS assay to identify small molecule agonists of the estrogen receptor alpha (ER-alpha) signaling pathway in the presence of an antagonist (AID 1259383; calls by dose curve; further: top concentration of the series differs between compounds; nearly all actives have a fitted effect of over 15% in size)
# How it was run: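 VM7Luc4E2 cells (endogenous full-length ER-alpha, 4×ERE-luciferase) were precultured 5 days in phenol red-free medium with 10% charcoal-stripped FBS, given 10.0nM ICI-182,780 (final), then treated with compounds at 15 concentrations for 22hr at 37C; luminescence read with ONE-Glo.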
# [18] = qHTS assay to identify small molecule phospholipidosis (PLD) inducers (AID 1259344; active means well fitted curve in the direction sought with a large enough effect; an effect the other way counts as inactive or inconclusive)
# How it was run: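 HepG2 cells, 900/well, treated with compound plus LipidTOX Red for 24 h at 37 C; amiodarone positive and DMSO negative controls. Fixed with paraformaldehyde/Hoechst, then high-content imaging scored LipidTOX pit count and integrated intensity per well and per cell.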
# [19] = target: Androgen receptor (Homo sapiens) (UniProt P10275); assay: qHTS assay to identify small molecule agonists of the androgen receptor (AR) signaling pathway in the presence of an antagonist (AID 1259381; calls by dose curve; further: nearly all actives have a fitted effect of over 15% in size)
# How it was run: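 MDA-kb2 human breast carcinoma cells carrying an MMTV-luciferase reporter (AR- and GR-responsive) were treated with compounds at 15 concentrations plus 3.0uM final nilutamide for 16hr at 37C without CO2; luminescence was read after ONE-Glo addition.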
# Estrogen receptor beta (Homo sapiens), sequence (Q92731 whole entry, looked up, the tested form may be a part): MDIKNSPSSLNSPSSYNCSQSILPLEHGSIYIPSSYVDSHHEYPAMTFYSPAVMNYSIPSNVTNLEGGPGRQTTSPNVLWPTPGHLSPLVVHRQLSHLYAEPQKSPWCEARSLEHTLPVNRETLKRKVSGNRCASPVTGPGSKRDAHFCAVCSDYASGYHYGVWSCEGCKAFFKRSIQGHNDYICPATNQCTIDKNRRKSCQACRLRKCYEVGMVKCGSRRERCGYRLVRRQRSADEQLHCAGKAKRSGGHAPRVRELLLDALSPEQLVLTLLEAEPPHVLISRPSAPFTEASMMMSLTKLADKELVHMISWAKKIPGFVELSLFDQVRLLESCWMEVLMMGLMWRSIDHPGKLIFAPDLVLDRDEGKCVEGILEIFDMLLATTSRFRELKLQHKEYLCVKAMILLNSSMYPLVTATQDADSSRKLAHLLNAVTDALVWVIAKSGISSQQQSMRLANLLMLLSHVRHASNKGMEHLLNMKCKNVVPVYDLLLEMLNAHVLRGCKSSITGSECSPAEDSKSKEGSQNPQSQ
# Thyrotropin receptor (Homo sapiens), sequence (P16473 whole entry, looked up): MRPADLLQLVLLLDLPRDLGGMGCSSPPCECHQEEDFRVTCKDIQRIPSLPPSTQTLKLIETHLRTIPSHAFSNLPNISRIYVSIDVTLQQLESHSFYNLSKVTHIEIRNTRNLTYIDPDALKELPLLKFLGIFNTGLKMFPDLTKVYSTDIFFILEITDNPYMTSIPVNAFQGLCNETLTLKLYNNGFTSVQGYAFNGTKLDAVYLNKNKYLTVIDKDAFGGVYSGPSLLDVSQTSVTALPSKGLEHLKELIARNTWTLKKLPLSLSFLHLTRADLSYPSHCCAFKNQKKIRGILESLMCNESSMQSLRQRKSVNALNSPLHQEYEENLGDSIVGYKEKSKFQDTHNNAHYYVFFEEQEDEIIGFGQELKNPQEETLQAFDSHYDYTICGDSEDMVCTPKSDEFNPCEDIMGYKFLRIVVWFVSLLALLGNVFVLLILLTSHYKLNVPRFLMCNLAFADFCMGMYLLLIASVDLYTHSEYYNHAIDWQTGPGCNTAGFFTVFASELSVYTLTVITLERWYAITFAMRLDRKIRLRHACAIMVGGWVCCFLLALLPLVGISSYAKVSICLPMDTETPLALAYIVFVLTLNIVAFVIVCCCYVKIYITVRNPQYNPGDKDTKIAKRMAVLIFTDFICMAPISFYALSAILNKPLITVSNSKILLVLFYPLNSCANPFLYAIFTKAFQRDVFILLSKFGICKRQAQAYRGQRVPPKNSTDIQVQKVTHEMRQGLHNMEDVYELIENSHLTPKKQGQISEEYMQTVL
# Androgen receptor (Homo sapiens), sequence (P10275 whole entry, looked up): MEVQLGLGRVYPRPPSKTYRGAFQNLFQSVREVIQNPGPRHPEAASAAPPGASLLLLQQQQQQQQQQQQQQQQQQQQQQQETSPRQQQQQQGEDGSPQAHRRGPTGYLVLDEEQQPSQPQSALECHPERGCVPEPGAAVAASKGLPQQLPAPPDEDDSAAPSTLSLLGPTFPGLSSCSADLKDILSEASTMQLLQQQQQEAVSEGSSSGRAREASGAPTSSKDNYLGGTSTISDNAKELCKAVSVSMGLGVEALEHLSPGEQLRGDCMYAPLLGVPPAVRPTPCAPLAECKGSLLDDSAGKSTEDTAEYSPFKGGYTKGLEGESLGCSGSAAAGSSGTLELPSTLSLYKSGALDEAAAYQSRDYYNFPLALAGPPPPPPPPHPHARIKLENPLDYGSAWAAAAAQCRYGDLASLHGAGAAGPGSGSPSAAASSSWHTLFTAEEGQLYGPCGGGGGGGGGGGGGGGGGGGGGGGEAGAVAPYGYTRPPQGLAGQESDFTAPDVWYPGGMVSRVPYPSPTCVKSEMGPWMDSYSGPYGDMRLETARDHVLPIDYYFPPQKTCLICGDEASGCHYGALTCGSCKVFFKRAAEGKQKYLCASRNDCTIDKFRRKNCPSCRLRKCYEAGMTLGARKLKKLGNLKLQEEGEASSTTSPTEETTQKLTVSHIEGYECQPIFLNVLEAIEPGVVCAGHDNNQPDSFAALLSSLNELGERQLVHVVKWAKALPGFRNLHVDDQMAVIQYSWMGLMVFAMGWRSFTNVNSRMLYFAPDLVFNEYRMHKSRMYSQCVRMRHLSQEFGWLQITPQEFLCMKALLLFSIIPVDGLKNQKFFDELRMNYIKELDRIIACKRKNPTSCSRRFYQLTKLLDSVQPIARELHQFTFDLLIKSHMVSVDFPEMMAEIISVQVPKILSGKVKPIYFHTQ
# Estrogen receptor (Homo sapiens), sequence (P03372 whole entry, looked up): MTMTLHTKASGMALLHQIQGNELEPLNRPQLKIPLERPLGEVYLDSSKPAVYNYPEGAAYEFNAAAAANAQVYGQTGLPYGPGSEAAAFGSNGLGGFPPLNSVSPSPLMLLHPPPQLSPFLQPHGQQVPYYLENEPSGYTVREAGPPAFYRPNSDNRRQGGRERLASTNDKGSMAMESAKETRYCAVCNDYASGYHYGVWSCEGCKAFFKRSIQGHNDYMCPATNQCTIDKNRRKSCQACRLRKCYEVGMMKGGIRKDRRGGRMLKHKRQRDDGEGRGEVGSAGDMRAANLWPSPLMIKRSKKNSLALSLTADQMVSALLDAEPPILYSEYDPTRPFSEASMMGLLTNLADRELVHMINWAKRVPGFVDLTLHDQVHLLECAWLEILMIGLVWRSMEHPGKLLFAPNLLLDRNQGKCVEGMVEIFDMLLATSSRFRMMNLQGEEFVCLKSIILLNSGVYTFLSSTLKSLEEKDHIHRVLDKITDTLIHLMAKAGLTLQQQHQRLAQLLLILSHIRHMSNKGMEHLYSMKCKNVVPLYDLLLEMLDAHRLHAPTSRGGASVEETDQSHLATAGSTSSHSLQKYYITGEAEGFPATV
# Progesterone receptor (Homo sapiens), sequence (P06401 whole entry, looked up): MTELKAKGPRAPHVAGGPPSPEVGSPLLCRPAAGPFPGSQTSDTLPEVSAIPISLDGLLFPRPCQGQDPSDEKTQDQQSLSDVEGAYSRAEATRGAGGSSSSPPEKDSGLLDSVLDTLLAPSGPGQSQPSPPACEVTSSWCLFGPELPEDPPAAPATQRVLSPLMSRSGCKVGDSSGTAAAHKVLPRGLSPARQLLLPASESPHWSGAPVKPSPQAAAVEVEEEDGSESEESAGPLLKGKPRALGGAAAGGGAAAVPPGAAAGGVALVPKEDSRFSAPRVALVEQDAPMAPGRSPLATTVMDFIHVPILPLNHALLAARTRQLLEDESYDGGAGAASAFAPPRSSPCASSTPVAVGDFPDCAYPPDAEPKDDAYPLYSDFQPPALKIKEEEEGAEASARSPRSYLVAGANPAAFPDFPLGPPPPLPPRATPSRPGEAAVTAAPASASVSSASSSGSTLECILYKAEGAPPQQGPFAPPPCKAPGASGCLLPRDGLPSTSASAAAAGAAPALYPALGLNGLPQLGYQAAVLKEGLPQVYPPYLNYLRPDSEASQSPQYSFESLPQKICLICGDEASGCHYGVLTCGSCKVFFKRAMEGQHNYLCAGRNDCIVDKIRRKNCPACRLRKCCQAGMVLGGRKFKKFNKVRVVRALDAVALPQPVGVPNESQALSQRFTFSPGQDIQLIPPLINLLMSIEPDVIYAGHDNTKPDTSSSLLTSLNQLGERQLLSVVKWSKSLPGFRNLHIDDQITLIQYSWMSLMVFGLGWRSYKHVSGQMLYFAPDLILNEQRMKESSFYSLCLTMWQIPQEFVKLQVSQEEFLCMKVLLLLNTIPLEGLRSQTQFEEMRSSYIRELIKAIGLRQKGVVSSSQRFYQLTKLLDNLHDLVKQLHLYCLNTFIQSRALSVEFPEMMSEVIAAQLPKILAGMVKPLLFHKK
SMILES,Potency [1],outcome [2],Potency [3],Potency [4],outcome [5],Potency [6],outcome [7],Potency [8],Potency [9],outcome [10],Potency [11],outcome [12],outcome [13],Potency [14],Potency [15],outcome [16],Potency [17],outcome [18],outcome [19]
Oc1ccccc1Cl,inactive,inactive,inactive,inactive,inactive,inactive,inactive,inactive,inactive,inactive,inactive,inactive,inactive,inactive,,,,,
Nc1ccc(Oc2ccc(N)cc2)cc1,inactive,inactive,inactive,inactive,inactive,inactive,inactive,,,,inactive,inactive,inactive,inactive,inactive,,,,
C#CC(C)(C)NC(=O)c1cc(Cl)cc(Cl)c1,inactive,inactive,inactive,inactive,inactive,inactive,inactive,inactive,,inactive,inactive,inactive,inactive,inactive,,,,,
O=S(=O)(c1ccc(Cl)cc1)c1cc(Cl)c(Cl)cc1Cl,inactive,inactive,inactive,inactive,inactive,,inactive,inactive,inactive,inactive,61.1 µM (active),inactive,,13.7 µM (active),inactive,inactive,inactive,,
CCOP(=S)(OCC)SCCSCC,inactive,inactive,inactive,inactive,inactive,inactive,inactive,inactive,inactive,inactive,inactive,inactive,inactive,inactive,inactive,inactive,,,
CCCCCCCCCCCC#N,inactive,inactive,inactive,inactive,inactive,inactive,inactive,inactive,inactive,,inactive,inactive,inactive,inactive,inactive,inactive,,,
CC(NC(C)(C)C)C(=O)c1cccc(Cl)c1 (centres undefined),inactive,inactive,inactive,inactive,inactive,inactive,inactive,,inactive,,,inactive,,inactive,,inactive,,inactive,
O=c1ccc(=O)[nH][nH]1,inactive,inactive,inactive,inactive,inactive,inactive,inactive,inactive,,,inactive,inactive,,inactive,,,,,inactive
CCCC1COC(Cn2cncn2)(c2ccc(Cl)cc2Cl)O1 (centres undefined),inactive,inactive,inactive,inactive,inactive,27.8 µM (active),,61.1 µM (active),inactive,inactive,inactive,inactive,,17.5 µM (active),,,inactive,,inactive
COC(=O)c1ccccc1N,inactive,inactive,inactive,inactive,inactive,inactive,inactive,inactive,inactive,inactive,inactive,inactive,,inactive,inactive,inactive,,,
CN(C)[C@@H]1C(=O)C(C(N)=O)=C(O)[C@@]2(O)C(=O)C3=C(O)c4c(O)cccc4[C@@](C)(O)[C@H]3C[C@@H]12,inactive,inactive,inactive,inactive,inactive,inactive,inactive,inactive,inactive,inactive,inactive,inactive,inactive,inactive,inactive,inactive,,inactive,
CN(C)N=O,inactive,inactive,inactive,inactive,inactive,inactive,inactive,inactive,,,,inactive,inactive,inactive,inactive,inactive,,,
Cc1cc(Cl)ccc1O,inactive,inactive,inactive,inactive,inactive,2.65 µM (active),inactive,inactive,inactive,inactive,inactive,inactive,,inactive,inactive,inactive,,,
O=c1[nH]c(=O)[nH]c(=O)[nH]1,inactive,inactive,inactive,inactive,inactive,inactive,inactive,inactive,inactive,inactive,inactive,inactive,,inactive,inactive,inactive,,,inactive
CN1C(=O)CN=C(c2ccccc2)c2cc(Cl)ccc21,inactive,inactive,inactive,inactive,inactive,4.39 µM (active),inactive,inactive,inactive,,inactive,inactive,inactive,,,,,inactive,
Clc1cccc(Cl)c1Cl,inactive,inactive,inactive,inactive,inactive,inactive,inactive,inactive,inactive,inactive,inactive,inactive,,inactive,,,,,
CC(C)(C)OOC(=O)c1ccccc1,inactive,inactive,inactive,inactive,inactive,inactive,inactive,inactive,inactive,,,inactive,inactive,inactive,61.2 µM (active) and inactive,inactive,,,
CCc1cccc(C)c1N(C(=O)CCl)C(C)COC (centres undefined),inactive,inactive,inactive,inactive,inactive,inactive,inactive,inactive,inactive,,inactive,inactive,inactive,,inactive,,,,
C[C@]12CC[C@H]3[C@@H](CC[C@@]45O[C@@H]4C(O)=C(C#N)C[C@]35C)[C@@H]1CC[C@@H]2O,inactive,inactive,inactive,inactive,inactive,27.3 µM (active) and 13.3 µM (active),inactive,inactive,,,inactive,inactive,inactive,,,inactive,,inactive,
CC1OC(C)OC(C)O1 (centres undefined),inactive,inactive,inactive,inactive,inactive,inactive,inactive,inactive,inactive,,,inactive,,inactive,inactive,inactive,,inactive,
